Read-out in assay [1]: Tissue plasminogen activator (tPA), PLAT (gene 5327)
The experiment in a line: BSK_BE3C_tPA: BioMAP Diversity Plus: BE3C Assay for Tissue plasminogen activator (tPA) Biomarker Activity (AID 2283041).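 Further: tPA level quantified by ELISA one day after compound addition.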 The following applies: primary human bronchial epithelial cells; actives raise or lower the signal. The gist of the method:
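Using human lung primary bronchial epithelial cells, tPA was measured by ELISA 24 h after dosing; data fitted relative to DMSO.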

Read-out in assay [2]: Interleukin-8 (IL8), CXCL8 (gene 3576)
Briefly: BSK_CASM3C_IL8: BioMAP Diversity Plus: CASM3C Assay for Interleukin-8 (IL8) Biomarker Activity (AID 2283042).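 Further: IL-8 protein level quantified by ELISA.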 The following applies: primary human coronary artery smooth muscle cells; actives raise or lower the signal.

Read-out in assay [3]: Human Leukocyte Antigen - DR isotype (HLADR), HLA-DRA (gene 3122)
The experiment in a line: BSK_CASM3C_HLADR: BioMAP Diversity Plus: CASM3C Assay for Human Leukocyte Antigen - DR isotype (HLADR) Biomarker Activity (AID 2283043).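 Further: cell-surface HLA-DR protein level quantified by ELISA.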 The following applies: primary human coronary artery smooth muscle cells; actives raise or lower the signal.

Read-out in assay [4]: Macrophage colony-stimulating factor (MCSF), CSF1 (gene 1435)
Briefly: BSK_CASM3C_MCSF: BioMAP Diversity Plus: CASM3C Assay for Macrophage colony-stimulating factor (MCSF) Biomarker Activity (AID 2283044).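 Further: M-CSF protein amount quantified by ELISA after 24 h exposure.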 The following applies: primary human coronary artery smooth muscle cells; actives raise or lower the signal.

Read-out in assay [5]: Low-density lipoprotein receptor (LDLR), LDLR (gene 3949)
The experiment in a line: BSK_CASM3C_LDLR: BioMAP Diversity Plus: CASM3C Assay for Low-density lipoprotein receptor (LDLR) Biomarker Activity (AID 2283045).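 Further: LDLR protein level on the cell surface quantified by ELISA.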 The following applies: primary human coronary artery smooth muscle cells; actives raise or lower the signal.

Read-out in assay [6]: Monocyte Chemoattractant Protein-1 (MCP1), CCL2 (gene 6347)
Briefly: BSK_CASM3C_MCP1: BioMAP Diversity Plus: CASM3C Assay for Monocyte Chemoattractant Protein-1 (MCP1) Biomarker Activity (AID 2283046).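 Further: MCP-1 level quantified by ELISA 24 h after dosing.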 The following applies: primary human coronary artery smooth muscle cells; actives raise or lower the signal.

A short description of assay [7]: BSK_CASM3C_Proliferation: Cell Proliferation Assessment in the BioMAP Diversity Plus: CASM3C Assay (AID 2283047).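 Further: sulforhodamine B total protein stain as relative cell number at 560 nm; sub-confluent cells exposed 48 h before staining; fitted both ways against DMSO so gain or loss of cell number.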 The following applies: primary human coronary artery smooth muscle cells.
Read-out in assay [8]: Monokine induced gamma interferon (MIG), CXCL9 (gene 4283)
The experiment in a line: BSK_CASM3C_MIG: BioMAP Diversity Plus: CASM3C Assay for Monokine induced gamma interferon (MIG) Biomarker Activity (AID 2283048).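 Further: MIG protein level measured by ELISA.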 The following applies: primary human coronary artery smooth muscle cells; actives raise or lower the signal.

Read-out in assay [9]: serum amyloid A (SAA), SAA1 (gene 6288)
Briefly: BSK_CASM3C_SAA: BioMAP Diversity Plus: CASM3C Assay for serum amyloid A (SAA) Biomarker Activity (AID 2283049).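 Further: SAA protein level quantified by ELISA.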 The following applies: primary human coronary artery smooth muscle cells; actives raise or lower the signal.

The nature of assay [10]: BSK_CASM3C_SRB: Viability Assessment in the BioMAP Diversity Plus: CASM3C Assay (AID 2283050).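 Further: total protein by SRB staining as cytotoxicity measure in parallel cultures; cells exposed to compound for 24 h.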 The following applies: primary human coronary artery smooth muscle cells.

Molecules are shown by their SMILES. “And” between values parts separate entries of the source, which are not always exact repeats. Equal entries are not always repeated. Some compounds were tested as several samples or in several runs, with calls that do not always agree. The source made the active and inactive calls. How the source made its calls: active means hit-call score of the fitted dose curve at least 0.9, where 1 is the maximum; inactive means score below 0.9.

The AC50 is the concentration giving half of the maximal activity seen. Consider `CCOC(C=C(C)CCC=C(C)C)OCC`, for which the result in assay [1], in [2] and in assay [9] was inactive. Moreover, the AC50 in [3] was 20 µM (active); in [4] it was 20 µM (active); in [5], 10.3 µM (active); in [6] it was 28.9 µM (active); in assay [7] it was 33.7 µM (active); in [8], 34.4 µM (active). The AC50 in assay [10] is 32.1 µM (active).
For the compound `OCC(O)CC(F)(F)C(F)(F)C(F)(F)C(F)(F)C(F)(F)C(F)(F)C(F)(F)C(F)(F)F` (stereo unspecified), the outcome in assay [1], in assay [2], in [3], in assay [4], in assay [5] and in assay [6] was inactive. Further, the outcome in assay [7], in [8], in assay [9] and in assay [10] was inactive.
Consider `OCC(O)CC(F)(F)C(F)(F)C(F)(F)C(F)(F)F` (stereo unspecified), for which the outcome in [1], in [2], in assay [3], in [4], in assay [5] and in assay [6] was inactive. The result in assay [7], in assay [8], in assay [9] and in assay [10] was inactive.
`C[Si](Cl)(Cl)CCC(F)(F)C(F)(F)C(F)(F)C(F)(F)C(F)(F)C(F)(F)F`: the outcome in assay [1], in [2], in assay [3], in [4], in assay [5] and in assay [6] was inactive. The outcome in [7], in [8], in [9] and in [10] was inactive.
Turning to `OC(O)C(F)(F)C(F)(F)F`, the outcome in [1], in assay [2], in assay [3], in [4], in assay [5] and in assay [6] was inactive. The outcome in [7], in [8], in assay [9] and in assay [10] was inactive.
As to `O=C(O)C(F)(F)C(F)(F)C(F)(F)C(=O)O`, the result in assay [1], in assay [2], in assay [3], in assay [4], in assay [5] and in assay [6] was inactive. The outcome in assay [7], in assay [8], in assay [9] and in assay [10] was inactive.
In the case of `CO[Si](C)(CCC(F)(F)C(F)(F)C(F)(F)C(F)(F)C(F)(F)C(F)(F)F)OC`, the outcome in [1], in assay [2], in assay [3], in [4], in assay [5] and in assay [6] was inactive. The outcome in [7], in assay [8], in assay [9] and in assay [10] was inactive.
As to `OCC(F)(F)C(F)(F)C(F)(F)C(F)(F)C(F)(F)C(F)(F)C(F)(F)C(F)(F)CO`, the result in [1], in assay [2], in assay [3], in [4], in assay [5] and in [6] was inactive. Besides, the outcome in [8], in [9] and in assay [10] was inactive. Moreover, the AC50 in assay [7] is 49.9 µM (active) and 45.4 µM (active); in [10], 43.2 µM (active).
Turning to `O=S(=O)(O)CCC(F)(F)C(F)(F)C(F)(F)C(F)(F)F`, the outcome in assay [1], in assay [2], in assay [3], in assay [4], in assay [5] and in assay [6] was inactive. The outcome in assay [7], in assay [8], in assay [9] and in assay [10] was inactive.
Regarding `FC(F)(F)C(F)(F)C(F)(F)C(F)(F)C(F)(F)C(F)(F)C(F)(F)CCI`, the result in assay [1], in assay [2], in [3], in assay [4], in assay [5] and in [6] was inactive. The result in [7], in assay [8], in assay [9] and in [10] was inactive.
For the compound `NC(=O)C(F)(F)C(F)(F)C(F)(F)C(F)F`, the result in assay [1], in [2], in [3], in assay [4], in assay [5] and in assay [6] was inactive. Besides, the outcome in assay [7], in [8], in [9] and in assay [10] was inactive.
Turning to `O=C(c1ccccc1)c1ccc(O)cc1O`, the result in [1], in assay [2], in assay [3], in assay [4], in [5] and in assay [6] was inactive. Moreover, the outcome in assay [7], in assay [8], in assay [9] and in assay [10] was inactive.
As to `O=C(O)C(F)(F)C(F)(F)C(F)(F)OC(F)(F)F`, the result in assay [1], in assay [2], in assay [3], in [4], in assay [5] and in [6] was inactive. In addition, the result in assay [7], in assay [8], in assay [9] and in [10] was inactive.
Turning to `NC(=O)C(F)(F)C(F)(F)C(F)(F)C(F)(F)C(N)=O`, the outcome in [1], in assay [2], in [3], in assay [4], in assay [5] and in assay [6] was inactive. Besides, the result in assay [7], in [8], in assay [9] and in assay [10] was inactive.
For the compound `CCN(CC)c1ccc2c(c1)Oc1cc(N(CC)CC)ccc1C21OC(=O)c2ccccc21`, the outcome in [1], in assay [2], in assay [3], in assay [4], in assay [5] and in [6] was inactive. The result in assay [7], in assay [8], in assay [9] and in assay [10] was inactive.
In the case of `O=C1c2c(O)ccc(Nc3ccc(CCO)cc3)c2C(=O)c2c([N+](=O)[O-])ccc(O)c21`, the result in assay [1], in assay [3], in [4], in [5], in assay [6] and in assay [8] was inactive. Besides, the result in assay [9] was inactive. The AC50 is 2.52 µM (active) in [2], 14.5 µM (active) in [7] and 4.72 µM (active) in assay [10].

Values taken from PubChem BioAssay (EPA / NIEHS).
